Whole data set: some 68,000 sequences, median “fluorescence intensity (a.u.)” near 9,100, cut for the highest 2% near 16,000. The full list was thinned out, with the highest values kept by preference.

OsWRKY34, sequence (Q0JBA9 entry or part of it): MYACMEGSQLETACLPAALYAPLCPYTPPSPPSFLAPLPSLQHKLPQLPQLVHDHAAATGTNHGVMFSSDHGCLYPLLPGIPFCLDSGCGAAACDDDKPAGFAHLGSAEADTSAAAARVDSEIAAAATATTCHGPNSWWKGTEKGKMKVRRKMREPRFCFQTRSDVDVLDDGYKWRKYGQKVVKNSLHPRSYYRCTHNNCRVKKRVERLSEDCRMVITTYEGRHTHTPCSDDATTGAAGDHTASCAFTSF

This test has as its target OsWRKY34 (Oryza sativa, UniProt Q0JBA9 1-250). Nature of the test: protein-binding microarray (RPBM); PBS, 2% BSA, 51.3 ng/ul salmon testes DNA, 50 uM zinc acetate, 200 nM TF, 25 C, 1 h; high values mean tight binding. The conditions noted are these: protein: recombinant; tags: N-terminal polyhistidine and DsRed monomer fusion (pET32a); label: CyDye5-dUTP incorporated in the synthesized complementary strand; 3' TTTTT single-stranded linker to array surface; dsDNA, one strand shown. An outline of the steps:
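Transcription factors were each fused at the N-terminus to a polyhistidine tag plus DsRed and expressed in E. coli BL21-CodonPlus before Ni–NTA purification. Binding to a double-stranded custom Agilent array was carried out with 200 nM protein at 25 °C for 1 h in PBS, 2% BSA, salmon testes DNA and 50 µM zinc acetate. The binding signal is per-feature fluorescence intensity, in arbitrary units, on an Axon 4000B scanner.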
Consider “AAAGTGATGTGGTGGTGGAGTTGTGGGTATATGATTTTATCGGAGTCACCTAGTGCAG”, for which the binding signal was 8790 fluorescence intensity (a.u.).

With “CGTTGACTTTTTCTCACATGTTTGACCATTCGTCTTATTCCGGAGTCACCTAGTGCAG”, the binding signal was 31500 fluorescence intensity (a.u.). As to “TCTCTCTGTGTGTGTTTGTGTCATATATGAGTTTGTGGGTCGGAGTCACCTAGTGCAG”, the binding signal was 9570 fluorescence intensity (a.u.). Regarding “TTCTGATATCTGGTCATATTTTTTTGAACAGGTAGCTATTCGGAGTCACCTAGTGCAG”, the binding signal is 27000 fluorescence intensity (a.u.). For “CGGCGTCTCTACCTCTACGAATCAGGTCAGGCTTCGATCCCGGAGTCACCTAGTGCAG” the value was 8380 fluorescence intensity (a.u.).

“GGGTTGGTCCGCGTTCTTGCCTCCTGGTTGGCCGATGTTTCGGAGTCACCTAGTGCAG”: the binding signal is 15700 fluorescence intensity (a.u.). On to “TGTTTGCACCTTATTACGGTTCTGCGCGCTCTCTCTCTCGCGGAGTCACCTAGTGCAG”, for which the binding signal is 8560 fluorescence intensity (a.u.).

As to “CCACTGCATACCAACACCAACCACTGTACTAGCACTACTACGGAGTCACCTAGTGCAG”, the binding signal was 8980 fluorescence intensity (a.u.).

In the case of “AATACATTTTACCTCGATTGTTATTAGCATATTTTTTTTGCGGAGTCACCTAGTGCAG”, the binding signal is 8890 fluorescence intensity (a.u.). Consider “AAGCTTTGACTTTTTTTTGTCAAATTTTTTAAGTTTGATTCGGAGTCACCTAGTGCAG”, for which the binding signal was 20400 fluorescence intensity (a.u.).

Regarding “CTCCCGTGTCCCATTTAAAACCTTCTTCTTCTTCTTCGCTCGGAGTCACCTAGTGCAG”, the binding signal was 8650 fluorescence intensity (a.u.). With “TATATGTTTGGCGCTCAAAACCTAATAGTAGTTCTTATGTCGGAGTCACCTAGTGCAG”, the binding signal was 8300 fluorescence intensity (a.u.). Take “TCCCCACCTGTCAGTACTTATGTTTTGACTTTTTGACCCACGGAGTCACCTAGTGCAG”: the binding signal was 14300 fluorescence intensity (a.u.). In the case of “CTCCAACCTAACCCCTGCCTGCCTGCATCAACCATATATGCGGAGTCACCTAGTGCAG”, the binding signal is 8720 fluorescence intensity (a.u.). The same measure for “AACCCATTTTCTGCTCTGCTCTTGCTTTGCTTTGCATTTCCGGAGTCACCTAGTGCAG”: 14000 fluorescence intensity (a.u.); for “TTTGTCACGCGAATACTGTATTGTAGGGTGGGGTTCACTGCGGAGTCACCTAGTGCAG”: 12100 fluorescence intensity (a.u.); for “GCGGGGTTGATTTCTGACTGAGATTTTGTTTTTCTTTTCTCGGAGTCACCTAGTGCAG”: 14000 fluorescence intensity (a.u.). For “GAGTACTCGTCCGGGGTTTTTAACTTTTTGCCACTTTTAACGGAGTCACCTAGTGCAG” the value was 9100 fluorescence intensity (a.u.); for “GACACTGTTGACTTTTTAGCACATATTTGACCGTTCGTCTCGGAGTCACCTAGTGCAG”, 21300 fluorescence intensity (a.u.). Regarding “GTTTCATAATCCTGTGTTCTTTTTGTTTACTATGGTTTTGCGGAGTCACCTAGTGCAG”, the binding signal was 11000 fluorescence intensity (a.u.). For “TTGACCTTTTCTCACATGTTTAACCATTCGTCTTATTTAACGGAGTCACCTAGTGCAG”, the binding signal was 13500 fluorescence intensity (a.u.). For “TTTGCACACGGGTGACTCGTCTCTTTGTACTCACTCTCTCCGGAGTCACCTAGTGCAG”, the binding signal was 9840 fluorescence intensity (a.u.). As to “GGGCTTATTTTTTTTTTTTAACTTTGTTATGCTCTAGAAACGGAGTCACCTAGTGCAG”, the binding signal is 20100 fluorescence intensity (a.u.). The same measure for “TGGCTTATCTCGTTTTGTATATCATCTTCTTAATCTTTTTCGGAGTCACCTAGTGCAG”: 10500 fluorescence intensity (a.u.); for “CTGTATCCCCATTCGCTGTCAAAATTCAATTCACTGTCTTCGGAGTCACCTAGTGCAG”: 9640 fluorescence intensity (a.u.); for “ACTTTGTTTACACGGTGGTTCTCTCCTTTTCTTCTTCTCACGGAGTCACCTAGTGCAG”: 8480 fluorescence intensity (a.u.). Take “GCATTGGTTGGTGGTTTGGTGACGGCTTCGTTGTAGGCCTCGGAGTCACCTAGTGCAG”: the binding signal was 9760 fluorescence intensity (a.u.). Regarding “GGCGGGGCGGCGGAGGTGGTGGTGGGGAGGGCGAGAGATGCGGAGTCACCTAGTGCAG”, the binding signal was 23400 fluorescence intensity (a.u.).

Regarding “GTTGACTCGCACTTTTTGTAATTATGTGTTACATGGTTTCCGGAGTCACCTAGTGCAG”, the binding signal is 8810 fluorescence intensity (a.u.). Regarding “CCTGTTGCTGCTCTGTGCCTCTGCTCTGCTCCTTGACTTCCGGAGTCACCTAGTGCAG”, the binding signal is 11300 fluorescence intensity (a.u.). As to “TTACCGATGCGACCTGTCCCTGTCACTCCCGCCTCGGTAACGGAGTCACCTAGTGCAG”, the binding signal was 9060 fluorescence intensity (a.u.). For “CTGTATTTGACTGTTACTGCTTTTGGATTTTGTTTCATTTCGGAGTCACCTAGTGCAG” the value was 10800 fluorescence intensity (a.u.); for “ACCACGGCAAGCCCCTCGCCGAGTCTCTCATCATCGTCGACGGAGTCACCTAGTGCAG”, 8830 fluorescence intensity (a.u.). As to “GAGAGAGGGGTTGGGTTTGGTTGGTGTTTGTGTGGAGATGCGGAGTCACCTAGTGCAG”, the binding signal was 12800 fluorescence intensity (a.u.). On to “TATGTTCGGTATCGTATTAAATCTACTCCTATTTGTACCTCGGAGTCACCTAGTGCAG”, for which the binding signal is 8570 fluorescence intensity (a.u.).

Regarding “GGTCTTGTCTGTTGTGTTAGCCATTTGTACCAACTCATGACGGAGTCACCTAGTGCAG”, the binding signal is 12000 fluorescence intensity (a.u.). For “GGTGTGTGCTGGCTATTTGTCAAAGATTATGTGGGTTTTTCGGAGTCACCTAGTGCAG” the value was 10400 fluorescence intensity (a.u.). In the case of “ACCCCGACCATCTCCCACCATCGGAGGAGACGCTCAAACTCGGAGTCACCTAGTGCAG”, the binding signal was 8340 fluorescence intensity (a.u.). For “TTTCTCATATGTTTGACCATTCGTCTTATTAAAAAAATTTCGGAGTCACCTAGTGCAG” the value was 8930 fluorescence intensity (a.u.); for “GGGATCTGAGGCGCGTTTCTTAATTTGCCTTCTCTTTGAGCGGAGTCACCTAGTGCAG”, 9220 fluorescence intensity (a.u.). With “CCCACCGTTTCCAAATGTTTGACGCCGTTGACTTTTTATCCGGAGTCACCTAGTGCAG”, the binding signal was 31900 fluorescence intensity (a.u.). Regarding “ACAGGGCTTGGAATAGGTTGGTGTACAGGGCGGTAGCTTACGGAGTCACCTAGTGCAG”, the binding signal is 8670 fluorescence intensity (a.u.).

The record behind these values is paper PMC7819943, “Rice protein-binding microarrays: a tool to detect cis-acting elements near promoter regions in rice”.
